TSG101-PTAP inh: blocks PTAP/TSG101 interaction to inhibit HIV-1 budding; Q99816; Fluorescence polarization, FITC-PTAP peptide / Tsg101 binding; Potency, µM (titrated, usually from 115 µM), most hits filed as inhibitors; 340,000 tested, under 10 active; active = well fitted inhibition curve with a large enough effect in the main read-out, with a control signal flat, not every such curve was filed as active; inconclusive = small, poorly fitted or top-dose-only effect, or effect the other way, or a change in a side signal; inactive = no such curve, though single readings can be large or run the other way
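Fluorescence anisotropy tracks displacement of a FITC-tagged PTAP peptide (50 nM) from the Tsg101 binding domain (10 uM), following a 20 min room-temperature incubation at pH 7.5.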
VDR inhibitor: inhibitors of human vitamin D receptor; VDR-SRC2-3 peptide fluorescence polarization, 2 h; Potency, µM, hits mostly inhibitors; 0.93% of 400,000 active
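Measured by FP: displacement of SRC2-3 coactivator peptide from VDR by library compounds, following a two-hour ambient incubation.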
USP1-UAF1 inh: inhibitors of human USP1/UAF1 deubiquitinase | O94782 | recombinant USP1/UAF1, Ub-Rhodamine cleavage fluorescence | Potency, µM (series often up to 57.1 µM), most hits filed as inhibitors | 0.23% of 390,000 active; also: nearly all actives have a fitted effect of over 60% in size
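High-throughput fluorogenic screen: 1nM USP1/UAF1 complex, Ub-Rho substrate 150nM final, 50mM HEPES pH 7.8 with 0.5mM EDTA, 0.1 mg/ml BSA, 1mM TCEP and 0.01% Tween-20.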
KAT2A inh: GCN5L2 (KAT2A) acetyltransferase inhibition; 0.21% of 390,000 active; AID 504327; Q92830; GCN5L2 HAT assay, ThioGlo1 CoA-SH fluorescence; Potency, µM (doses to about 58.9 µM), hits mostly inhibitors
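qHTS, 1536-well. 20nM enzyme, pH 7.5 HEPES/EDTA/Tween-20 buffer; 15 min compound preinc., RT. Start: 75uM H3(1-25), 70uM AcCoA, 50uM ThioGlo1. Read Ex340/Em540 at t=0 (autofluorescence flag) and t=20 min.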
PLK1 PBD inh: PLK1 (human) polo-box domain binding inhibition; Potency, µM, most hits filed as inhibitors; Plk1 PBD binding of FITC phosphopeptide, fluorescence polarization; P53350; 2.8% of 360,000 active; AID 720504; also: series mostly up to about 57 µM; nearly all actives have a fitted effect of over 65% in size
Target sequence (P53350 whole entry, looked up, the tested form may be a part): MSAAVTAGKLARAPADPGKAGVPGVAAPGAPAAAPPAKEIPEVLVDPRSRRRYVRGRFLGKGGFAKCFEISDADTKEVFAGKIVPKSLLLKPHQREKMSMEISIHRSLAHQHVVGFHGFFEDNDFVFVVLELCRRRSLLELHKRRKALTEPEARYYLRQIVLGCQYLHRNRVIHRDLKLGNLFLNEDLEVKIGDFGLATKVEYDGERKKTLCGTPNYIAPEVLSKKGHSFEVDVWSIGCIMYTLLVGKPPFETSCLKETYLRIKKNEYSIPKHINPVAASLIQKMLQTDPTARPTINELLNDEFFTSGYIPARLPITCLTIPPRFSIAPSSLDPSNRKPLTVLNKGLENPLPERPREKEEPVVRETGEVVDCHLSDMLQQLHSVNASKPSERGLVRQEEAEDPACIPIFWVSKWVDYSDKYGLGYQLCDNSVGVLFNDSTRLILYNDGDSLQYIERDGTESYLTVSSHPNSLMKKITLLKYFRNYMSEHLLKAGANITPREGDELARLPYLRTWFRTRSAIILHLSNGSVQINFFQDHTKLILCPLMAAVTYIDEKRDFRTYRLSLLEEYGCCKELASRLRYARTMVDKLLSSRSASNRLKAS
Each line names hits and unclear results; the compound was inactive in the other large screens. Hits are enriched below; roughly 3% of the tested compounds scored in any of these assays. Unless noted, calls follow the shape of the dose curve; as a rule, active = well fitted curve in the direction sought with a large enough effect; inconclusive = small, poorly fitted or top-dose-only effect, or another doubt; inactive = no such curve, though single readings can be large; an effect the other way counts as inactive or inconclusive.

O=C(CCl)c1ccc2[nH]c(=O)oc2c1	PLK1 PBD inh 7.52µM
CCC1Nc2ncnc(N3CCOCC3)c2N(Cc2ccc(OC)cc2)C1=O (stereo unspecified)	VDR inhibitor 79µM, PLK1 PBD inh 27µM
Cc1onc(-c2ccccc2)c1C(=O)NC(=S)Nc1sc2c(c1C#N)CCCC2	VDR inhibitor inconclusive, PLK1 PBD inh 7.5µM
CCc1c(C)nc2nncn2c1Nc1cccc(C)c1	none (no result: TSG101-PTAP inh, PLK1 PBD inh)
CSc1cc(-c2ccc(Cl)cc2)c(C(=O)NC(C)C)s1	PLK1 PBD inh 3µM
C=C1C(=O)c2sccc2C(c2ccc(OC)c(OC)c2)C1COC(C)=O (stereo unspecified)	VDR inhibitor inconclusive, USP1-UAF1 inh inconclusive, PLK1 PBD inh 26.7µM (no result: KAT2A inh)
Cc1c(C(=O)N2CCOCC2)c(S(=O)(=O)Nc2cccc(Br)c2)c(C)n1C	PLK1 PBD inh 27µM
COc1cc2ccc(NC(C)=O)cc2cc1OC	none (no result: TSG101-PTAP inh, VDR inhibitor, KAT2A inh)
COc1ccc2[nH]cc(CCNC(=O)c3ccc4ccccc4n3)c2c1	none
Cc1cccnc1C(NC(=O)C1CCN(Cc2ccc(Oc3ccccc3)cc2)CC1)c1ccccc1 (stereo unspecified)	none (no result: TSG101-PTAP inh, VDR inhibitor, USP1-UAF1 inh, KAT2A inh)
COc1ccc(NC(=O)CCc2c(C)nc3nc(CNC(=O)OC(C)(C)C)nn3c2C)cc1OC	none (no result: TSG101-PTAP inh, PLK1 PBD inh)
NS(=O)(=O)c1ccc(N/N=C/c2ccc(O)c(O)c2O)c([N+](=O)[O-])c1	VDR inhibitor inconclusive, USP1-UAF1 inh inconclusive, KAT2A inh inconclusive, PLK1 PBD inh 3µM
Cc1c(Br)c([N+](=O)[O-])nn1CCCC(=O)Nc1sc2c(c1C(N)=O)CCC(C)C2 (stereo unspecified)	none
Oc1ccc(Br)cc1/C=N/n1c(C2CCCCC2)n[nH]c1=S	PLK1 PBD inh 27µM
COc1ccc(N2CC(O)=C(c3nc(-c4ccccc4)cs3)C2=N)cc1	VDR inhibitor inconclusive, PLK1 PBD inh 13µM
CC(=O)Oc1ccc2c3c(c(=O)oc2c1)CCCC3	none
CCCCCCNC(=O)OC12CN(C(=O)OC(C)C)N(C(=O)OC(C)C)CC1(O)CN(S(=O)(=O)c1ccc(C)cc1)C2 (stereo unspecified)	USP1-UAF1 inh inconclusive (no result: TSG101-PTAP inh, VDR inhibitor, KAT2A inh)
O=C(/C=C/c1ccccc1)NC(=S)Nc1ccc2c3c(cccc13)CC2	none
O=C(Cn1cc2c(n1)CCCCC2)Nc1ccccc1Cl	none
NC(=S)N=Nc1ccc(O)cc1	VDR inhibitor inconclusive, USP1-UAF1 inh inconclusive, PLK1 PBD inh 27µM (no result: KAT2A inh)
COc1cc2ccnc(Cc3cccc(OC)c3OC)c2cc1OC	KAT2A inh inconclusive, PLK1 PBD inh 26.7µM
COc1cccc(-c2cc(C(=O)Nc3ccc(N(C)C(C)=O)cc3)c3cc(Br)ccc3n2)c1	none (no result: KAT2A inh)
CCc1nnc2c(NCCc3ccc(OC)c(OC)c3)nc3ccccc3n12	VDR inhibitor inconclusive, PLK1 PBD inh 27µM
CC(C)(C)c1nnc(NC(=O)c2cc(-c3ccccc3)nc3ccccc23)s1	VDR inhibitor inconclusive, PLK1 PBD inh 24µM
N#C/C(=C/c1ccc(C(=O)O)cc1)C(=O)Nc1ccccc1	VDR inhibitor inconclusive
O=C(NCc1ccccc1Br)c1ccc2nc(N3CCCCC3)sc2c1	none (no result: TSG101-PTAP inh, PLK1 PBD inh)
COCCCNC(=O)/C(C#N)=C/c1ccc(OCC(=O)O)c(OC)c1	KAT2A inh inconclusive, PLK1 PBD inh 21µM
COc1ccc(S(=O)(=O)N2CCCC(C(F)(F)F)C2)cc1 (stereo unspecified)	none
C[C@@H]1CN([C@@H](C)CO)C(=O)CCCn2nncc2CO[C@H]1CN(C)S(=O)(=O)c1cccc(F)c1	none (no result: TSG101-PTAP inh, VDR inhibitor, KAT2A inh)
Nc1ccccc1NC(=O)c1ccc(CNC(=O)OCc2cccnc2)cc1	none (no result: TSG101-PTAP inh, USP1-UAF1 inh, PLK1 PBD inh)
COC(=O)c1ccc(CNC(=O)C2CCC(=O)N(CCCc3ccccc3)C2)cc1 (stereo unspecified)	VDR inhibitor inconclusive, PLK1 PBD inh 3.4µM
CC(C)C[C@H]1CNC(=O)C(=O)N1C[C@@H]1CCCN1C[C@H](Cc1ccccc1)N1C[C@H](Cc2ccccc2)N(CC2CCCCC2)C(=O)C1=O	none (no result: TSG101-PTAP inh, VDR inhibitor, USP1-UAF1 inh, KAT2A inh)
N#C/C(=C\c1ccc(OCc2ccccc2)cc1)C(=O)Nc1ccc(C(=O)O)cc1	PLK1 PBD inh 21.2µM
CCCC1O[C@@H]2CC3C4CCC5=CC(=O)C=C[C@]5(C)C4C(OC(C)=O)C[C@]3(C)[C@]2(C(=O)COC(C)=O)O1 (stereo partly specified)	VDR inhibitor inconclusive, PLK1 PBD inh 19µM
NC(C(=O)O)c1cccc(O)c1 (stereo unspecified)	none (no result: TSG101-PTAP inh, USP1-UAF1 inh, PLK1 PBD inh)
COc1ccc(S(=O)(=O)Nc2ccc(Cc3ccncc3)cc2)cc1C	none
CCOC(=O)C1=C(C)N=C2c3ccccc3C(=O)C2C1c1ccc(Cl)cc1 (stereo unspecified)	none
Nc1sc2c(c1C(=O)NC1CC1)CCCC2	VDR inhibitor 79µM, PLK1 PBD inh 19µM
CC(OCCN(C)C)C(=O)C12CC3CC(CC(C3)C1)C2 (stereo unspecified)	none
COC(=O)c1c(SC)nc2ccccc2c1OCc1ccc(C)cc1C	none (no result: TSG101-PTAP inh, PLK1 PBD inh)
NSc1nc(N)c2nc(-c3ccccc3)c(-c3ccccc3)nc2n1	VDR inhibitor 8.91µM, PLK1 PBD inh 13.4µM
COc1ccc(S(=O)(=O)/N=C2/C=CC(=O)C(C)=C2C)cc1	VDR inhibitor inconclusive, PLK1 PBD inh 24µM
O=C(Nc1ncc2c(n1)-c1ccccc1CC2)c1cccc(Cl)c1	KAT2A inh 3.16µM
O=C1C(Cl)=C(Nc2ccccc2O)C(=O)N1CCc1ccccc1	PLK1 PBD inh 4.2µM
CCCCN(CC)C(=O)Cn1cc2c(n1)-c1c(oc(C(=O)N3CCCC3)c1C)CC2	USP1-UAF1 inh inconclusive (no result: TSG101-PTAP inh, PLK1 PBD inh)
Cc1c(Br)c([N+](=O)[O-])nn1CC(=O)Nc1sc2c(c1C(=O)OC(C)C)CCCC2	PLK1 PBD inh 19µM
Cc1onc(-c2c(F)cccc2Cl)c1C(=O)OCc1cnc(Cl)s1	none
CCOC(=O)c1cnc2c(OC)cccc2c1N1CCN(c2ccc(OC)cc2)CC1	PLK1 PBD inh 24µM
O=C1c2ccccc2CC1Sc1nnc(-c2ccccn2)o1 (stereo unspecified)	VDR inhibitor inconclusive, PLK1 PBD inh 24µM
O=C(Cn1c(=O)c2cc(Cl)ccc2n2nncc12)Nc1ccccc1	none (no result: TSG101-PTAP inh, PLK1 PBD inh)
N#C/C(=C\c1cccc([N+](=O)[O-])c1)C(=O)NCc1ccc(Cl)cc1	VDR inhibitor 40µM, USP1-UAF1 inh inconclusive, PLK1 PBD inh inconclusive
CC1(C)CC(=O)C(N=Nc2ccc(-c3ccccc3)cc2)=C(O)C1	none
O=C1CCCC(O)=C1Sc1ccccc1C(=O)O	PLK1 PBD inh 21µM
CCN(CC)CCSc1nc2ccccc2c(=S)n1-c1ccccc1	USP1-UAF1 inh inconclusive, PLK1 PBD inh 24µM

Screening results: PubChem, National Center for Advancing Translational Sciences (NCATS)
